# Compound activity (PubChem)
# The entries come from a sample that favours hits as a whole.
# Methyltransferases = Primary Screen for Target Class Profiling of Small Molecule Inhibitors of Methyltransferases; purified enzyme, MTase-Glo SAH luminescence; hits give low values; calls only at 40 µM; 25,000 compounds, 3.9% hits; AID 1745853, 2022; call rule not given here
#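 Each enzyme was assayed with SAM and its substrate. SAH formation detected by MTase-Glo luminescence; single-point 40 uM screen[…].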
# The depositor's hits bear a star; i = inactive; + = active, no number; ! = not active in a repeat. % is scaled to controls: 0 for no effect and ±100 for the full control effect.
SMILES,Methyltransferases
O=C(CCc1nnc2n(Cc3ccc(Cl)cc3)c(=O)c3ccccc3n12)NCCN1CCCC1,+
CC(C)CNC(=O)c1ccc2c(=O)n(C(C)C)c3nn(CC(=O)Nc4cccc(F)c4)c(=O)n3c2c1,i
O=C(Nc1ccc(Oc2cccnc2)cc1)C1CCN(CCCc2ccccc2)CC1,i
COc1ccc(OC)c(NC(=O)N2Cc3c(sc4c3CCCC4)-n3cccc3C2c2ccc(F)cc2)c1 (stereo not given),i
CCCn1c(=O)c2cc(Cl)ccc2n2c(SCc3cccc(OC)c3)nnc12,i
C[n+]1cc2c3c(ccc2c2ccc4cc5c(cc4c21)OCO5)OCO3,+
COC(=O)c1cc2n(n1)CC(C)(C(=O)NC1CCC(C)CC1)N(Cc1ccccc1F)C2=O (stereo not given),i
CC(C)C(=O)O[C@@H]1[C@@H](O)[C@@H](O[C@H]2O[C@H](CO)[C@@H](O)[C@H](O)[C@H]2O)O[C@H](CO)[C@H]1O,i
COC(=O)c1ncn2c1C(=O)N(c1ccc(OC)c(OC)c1)C(C)(C(=O)NCc1ccccc1OC)C2 (stereo not given),i
OC[C@H]1O[C@@H](O[C@H]2[C@H](O)[C@@H](CO)O[C@@H](OCc3ccccc3)[C@@H]2O[C@@H]2OC[C@](O)(CO)[C@H]2O)[C@H](O)[C@@H](O)[C@@H]1O,i
C=C1C(OC2OC(CO)C(O)C(O)C2O)CC2C(C)(C)C(O)CCC2(C)C1CC/C(C)=C\COC(=O)CC(=O)O (stereo not given),+
O=C(c1c(F)ccc(NS(=O)(=O)N2CC[C@@H](F)C2)c1F)c1c[nH]c2ncc(-c3cnc(C4CC4)nc3)cc12,i
Cn1c(=O)c2ccc(C(=O)NC3CCCC3)cc2n2c(=O)n(CC(=O)Nc3cccc(Cl)c3)nc12,i
CCC(C)NC(=O)c1ccc2c(=O)n(C)c3nn(CC(=O)Nc4cccc(Cl)c4)c(=O)n3c2c1 (stereo not given),i
O=C1CC(C(=O)Nc2cccc(Cl)c2)n2ncnc2N1 (stereo not given),i
CC1CCCCC1NC(=O)C1(C)Cn2c(nc3ccccc32)C(=O)N1Cc1ccc2c(c1)OCO2 (stereo not given),i
CCc1ccc(NC(=O)Cn2nc3nc(Nc4ccc(C)cc4)ccn3c2=O)cc1,i
CC1(COCC2CC2)COc2ccc(C(=O)Nc3cccc([S+](C)(=O)[O-])c3)cc2N1 (stereo not given),i
COCCNC(=O)c1cc(N2CCOCC2)cc2c1OCCN2C,i
Oc1cc(O)cc(/C=C/c2ccc(O)c(O)c2)c1,+
COc1ccc(CCNc2nc3c(S(=O)(=O)c4ccc(C)cc4)nnn3c3ccccc23)cc1OC,i
COc1ccccc1CNS(=O)(=O)c1cc2c(cc1C)n(C)c(=O)n2C,i
COc1ccc(CNC(=O)C2(C)Cn3cnc(C(=O)Nc4ccc(C)cc4)c3C(=O)N2C2CC2)cc1 (stereo not given),i
Cc1ccc(CNC(=O)CSc2nnc3n(CC(C)C)c(=O)c4ccccc4n23)cc1,i
CCOc1ccc(C(=O)Cn2nc3n(C(C)C)c(=O)c4ccc(C(=O)NC(C)CC)cc4n3c2=O)cc1 (stereo not given),i
SMILES,Methyltransferases
O=C(Cn1ccc2cc(S(=O)(=O)N3CCCCC3)ccc21)NC1CCCC1,i
CC1(C(=O)NC2CCCCC2)Cn2c(ccc2-c2ccco2)C(=O)N1CCc1ccccc1 (stereo not given),i
CC1(O)CCC2C(C3C1CCC3(C)O)C2(C)C (stereo not given),i
C[C@](Cc1ccc(O)c(O)c1)(NN)C(=O)O,+
C=C1C(=O)OC2CC(C)C(CCC(C)O)=CCC12 (stereo not given),+
O=C(O)c1ccc2c(c1)nc(Nc1cccc(Cl)c1)c1ccncc12,+
C=C1C(=O)O[C@@H]2CC(C)=C([C@@H](C)CCCOC(C)=O)[C@@H](O)[C@H]12,+
O=C(CCCc1nc2ccccc2s1)N1CCc2nc3cc(-c4ccccc4)[nH]n3c(=O)c2C1,i
Cc1ccccc1CSc1nnc2n(C)c(=O)c3ccc(C(=O)NC4CCCC4)cc3n12,i
CC(C)CCNC(=O)C1(C)Cn2c(ccc2-c2ccco2)C(=O)N1Cc1ccccc1F (stereo not given),i
CC(C)OCCCNC(=O)C1(C)Cn2c(cc3ccccc32)C(=O)N1CCc1cccs1 (stereo not given),i
Nc1nc(N)c(N=O)c(OCC2CCCCC2)n1,i
Cc1ccc(Cn2c(=O)c3ccccc3n3c(CCC(=O)NCCC4=CCCCC4)nnc23)cc1,i
COc1ccc(-c2c(C(F)(F)F)oc3cc(OC(C)C(=O)OC4CCCCC4)ccc3c2=O)cc1OC (stereo not given),i
